These compounds were tested on Vero E6 infected with SARS-CoV-2 (assay: SARS-CoV-2 infection rate relative to infected DMSO; higher = more infection, active = 60 or less). Details: 24 h.
In the case of `CN1CCN(c2ccc(C(=O)Nc3n[nH]c4ccc(Cc5cc(F)cc(F)c5)cc34)c(NC3CCOCC3)c2)CC1` [entrectinib] (0.833333 µM), the SARS-CoV-2 infection rate is reported as 96.5% (inactive).
With `CC(C)[C@@H]1C(=O)N(S(C)(=O)=O)[C@@H]2CCN(C(=O)/C=C/CN3CCCCC3)[C@H]21` (10 µM) the SARS-CoV-2 infection rate was 106% (inactive).
With `CC(C)C(=O)Nc1ccc([N+](=O)[O-])c(C(F)(F)F)c1` [flutamide] (10 µM) the SARS-CoV-2 infection rate was 112% (inactive).
For `COc1ccc2cc3[n+](cc2c1OC)CCc1cc2c(cc1-3)OCO2` [berberine] (10 µM), the SARS-CoV-2 infection rate was 98% (inactive).
For `O=c1n(CC2CO2)c(=O)n(CC2CO2)c(=O)n1CC1CO1` (stereo not given) [teroxirone] (10 µM), the SARS-CoV-2 infection rate was 115% (inactive).
In the case of `CCOC(=O)[C@H](CCc1ccccc1)N[C@@H](C)C(=O)N1Cc2ccccc2C[C@H]1C(=O)O` [quinapril] (10 µM), the SARS-CoV-2 infection rate is reported as 109% (inactive).
In the case of `O=C(O)Cc1ccccc1Nc1c(Cl)cccc1Cl` [diclofenac] (10 µM), the SARS-CoV-2 infection rate is reported as 106% (inactive).
`CN1CCN(c2cc3c(cc2F)c(=O)c(C(=O)O)cn3-c2ccc(F)cc2)CC1` [difloxacin] (10 µM) was tested, and the SARS-CoV-2 infection rate was 99.5% (inactive).
With `CCCCCCCCCCCCCCCC(=O)O[C@@H]1[C@@H](O)[C@@H](O)[C@@H]([C@H](NC(=O)[C@@H]2C[C@@H](CCC)CN2C)[C@H](C)Cl)O[C@@H]1SC` [clindamycin-palmitate] (10 µM) the SARS-CoV-2 infection rate was 108% (inactive).
With `COc1cc(O)c(C(=O)c2ccccc2)cc1S(=O)(=O)O` [sulisobenzone] (10 µM) the SARS-CoV-2 infection rate was 109% (inactive).
In the case of `Cc1cc(/C=C2\SC(=O)N(c3ccccc3)C2=O)c(C)n1-c1cccnc1` (10 µM), the SARS-CoV-2 infection rate is reported as 102% (inactive).
In the case of `CONC(=N)c1ccc(-c2ccc(-c3ccc(C(=N)NOC)cc3)o2)cc1` [pafuramidine] (10 µM), the SARS-CoV-2 infection rate is reported as 106% (inactive).
With `Cc1cccc(-c2nn3c(c2-c2ccnc4ccc(C(N)=O)cc24)CCC3)n1` (10 µM) the SARS-CoV-2 infection rate was 100% (inactive).
`CNC(=N)NC(=O)Nc1c(C)cccc1C` [lidamidine] (10 µM) was tested, and the SARS-CoV-2 infection rate was 118% (inactive).
With `COc1ccc(C2(O)CCC(N3CC[C@@H](NC(=O)CNC(=O)c4cccc(C(F)(F)F)c4)C3)CC2)cn1` (stereo not given in full) (10 µM) the SARS-CoV-2 infection rate was 105% (inactive).
With `Cc1ccc2c(c1)[C@H]1CN(C)CC[C@H]1N2` [stobadine] (10 µM) the SARS-CoV-2 infection rate was 98% (inactive).
In the case of `O=C(C1CCCCC1)N1CC(=O)N2CCc3ccccc3C2C1` (stereo not given) [praziquantel] (10 µM), the SARS-CoV-2 infection rate is reported as 106% (inactive).
`Cc1c(C)c2c(c(C)c1O)CC[C@@](C)(CCC[C@H](C)CCC[C@H](C)CCCC(C)C)O2` [vitamin-E] (10 µM) was tested, and the SARS-CoV-2 infection rate was 117% (inactive).
`OC(c1ccccc1)(c1ccccc1)C1CCNCC1` [azacyclonol] (10 µM) was tested, and the SARS-CoV-2 infection rate was 110% (inactive).
In the case of `CCN(CCCc1ccccc1)CCCc1ccccc1` [alverine] (10 µM), the SARS-CoV-2 infection rate is reported as 62% (inactive).
`CNC(=O)c1cc(Oc2ccc(NC(=O)Nc3ccc(Cl)c(C(F)(F)F)c3)cc2)ccn1` [sorafenib] (0.833333 µM) was tested, and the SARS-CoV-2 infection rate was 118% (inactive).
In the case of `Oc1ccc(-c2nc(-c3ccc(F)cc3)c(-c3ccncc3)[nH]2)cc1` (10 µM), the SARS-CoV-2 infection rate is reported as 71% (inactive).
In the case of `COc1cc(C[C@@H](CO)[C@H](CO)Cc2ccc(O)c(OC)c2)ccc1O` [secoisolariciresinol-(-)] (10 µM), the SARS-CoV-2 infection rate is reported as 109% (inactive).
In the case of `CC(C)[N+](C)(CCOC(=O)C1c2ccccc2Oc2ccccc21)C(C)C` [propantheline] (10 µM), the SARS-CoV-2 infection rate is reported as 99.5% (inactive).
With `NS(=O)(=O)C#Cc1ccccc1` [pifithrin-mu] (0.833333 µM) the SARS-CoV-2 infection rate was 92% (inactive).
`Cc1c(Cl)cccc1S(=O)(=O)Nc1nc(CC(=O)N2CCN(C)CC2)cs1` (10 µM) was tested, and the SARS-CoV-2 infection rate was 110% (inactive).
For `O=C(O[C@@H]1Cc2c(O)cc(O)cc2O[C@@H]1c1cc(O)c(O)c(O)c1)c1cc(O)c(O)c(O)c1` [epigallocatechin-gallate-(-)] (10 µM), the SARS-CoV-2 infection rate was 100% (inactive).
In the case of `Cc1c(C(=O)NN2CCOCC2)nn(-c2ccc(Cl)cc2Cl)c1-c1ccc(I)cc1` (10 µM), the SARS-CoV-2 infection rate is reported as 87.5% (inactive).
In the case of `Nc1nc(CC(=O)Nc2ccc(CCNC[C@H](O)c3ccccc3)cc2)cs1` [mirabegron] (10 µM), the SARS-CoV-2 infection rate is reported as 102% (inactive).
For `O=C(NCCCNc1nc(Nc2cccc(NC(=O)N3CCCC3)c2)ncc1I)c1cccs1` (0.833333 µM), the SARS-CoV-2 infection rate was 118% (inactive).

From the supplement of paper PMC13380429
